# Experimental data taken from PubChem BioAssay (NCATS).
# Several values for one entry are separate records, joined by “and”; a condition that tells them apart may be missing. Identical values can stand only once. Inconclusive results are not listed. Values without a mark were called inactive. Activity calls are given as the source filed them. Calls follow the shape of the dose curve; as a rule, active = well fitted curve in the direction sought with a large enough effect; inconclusive = small, poorly fitted or top-dose-only effect, or another doubt; inactive = no such curve, though single readings can be large; an effect the other way counts as inactive or inconclusive.
# Key:
# [1] = Primary qHTS for inhibitors of nuclear receptor binding SET domain protein 2 (NSD2) in an isogenic RCH-ACV NSD2 p.E1099K mutant (9B) (AID 1645876)
# [2] = Primary qHTS for inhibitors of nuclear receptor binding SET domain protein 2 (NSD2) in an RCH-ACV wild type WT cells (2C) (AID 1645877)
# % is scaled to controls: 0 for no effect and ±100 for the full control effect; potency is read from the fitted curve at half-maximal effect.
# Also: nearly all actives have a fitted effect of over 70% in size.
SMILES,Potency [1],Potency [2],"activity change, negative = viability loss [1]","activity change, negative = cell killing [2]"
CNC(=O)c1ccc2c(c1)CCO[C@H]2CCN1CCN(c2ccc(OC)cc2)CC1,inactive,inactive,–,–
COCC(c1ccc(C(F)(F)F)cc1)N1CCN(C2(C)CCN(C(=O)c3c(C)ncnc3C)CC2)CC1C (stereo not given),inactive,inactive,–,–
c1cc(-c2cnn3cc(-c4ccc(N5CCNCC5)cc4)cnc23)c2cccnc2c1,5.25 µM (active),4.17 µM (active),–,–
CCC/C=C/C=C/C1CC(O)C2(O)C(=O)OCC12 (stereo not given),inactive,inactive,–,–
CC(C)C[C@@H]1NC(=O)[C@@H]2C[C@@]34C[C@@H]5[C@@]6(C)CCCC(C)(C)C6CC[C@@]5(C)N(c5ccccc53)[C@H]4N2C1=O (stereo not given in full),3.55 µM (active),3.99 µM (active),–,–
CN1CC[C@@H](c2c(O)cc(O)c3c(=O)cc(-c4ccc(C(F)(F)F)cc4Cl)oc23)[C@@H]1CO,18.6 µM (active),16.6 µM (active),–,–
COc1cccc(-c2cc(F)ccc2C2Cc3nc(N)nc(C)c3C(=O)N2)n1 (stereo not given),0.0525 µM (active),0.059 µM (active),–,–
C#CCCCn1cc(-c2cccc3c2N[C@H](C)CC(=O)N3)cn1,23 µM (active),14.5 µM (active),–,–
O=C(Nc1ccccc1Cl)c1cnc2ccc(C3CCNCC3)cn12,1.29 µM (active),2.3 µM (active),–,–
C=C1CC[C@@H](O)[C@]2(C)CC[C@H]3C(=C)C(=O)O[C@@H]3[C@@H]12,20.5 µM (active),16.3 µM (active),–,–
Nc1nc(NC2CC2)cc(-c2cccc(Cl)c2Cl)n1,4.59 µM (active),2.58 µM (active),–,–
C=C1C(=O)O[C@@H]2C[C@@]3(C)C[C@@H](O)C[C@H](C)C3=C[C@H]12,7.28 µM (active),5.15 µM (active),–,–
C=CS(=O)(=O)NC1CCN(C(=O)CNc2cc(I)c(Cl)cc2OC)CC1,4.59 µM (active),3.25 µM (active),–,–
Cc1ccc(-c2c(C(=O)CCl)n(CCCO)c3ncnc(N)c23)cc1,20.5 µM (active),23 µM (active),–,–
C=C1CC(=O)C2OC2(C)CC2OC(=O)C(=C)C2C(O)C1OC(=O)/C(C)=C\C (stereo not given),3.19 µM (active),2.01 µM (active),–,–
NC(=O)c1ccccc1Nc1ccnc(Nc2cccc(O)c2)n1,0.742 µM (active),0.833 µM (active),–,–
Nc1c(S(=O)(=O)c2ccccc2)c2nc3ccccc3nc2n1-c1ccc(F)cc1,inactive,inactive,–,–
CC1(C)CCC2(C(=O)OC3OC(COC4OC(CO)C(O)C(O)C4O)C(O)C(O)C3O)CCC3(C)C(=CCC4C5(C)CCC(OC6OCC(O)C(O)C6O)C(C)(C)C5CCC43C)C2C1O (stereo not given),–,–,-12.3% [at 9.23 µM],-18.7% [at 9.23 µM]
Cc1cc2c(cc1N1C(=O)c3cccc4c(CCCO)ccc(c34)C1=O)n(C)c(=O)n2C,0.858 µM (active),0.608 µM (active),–,–
COc1cc(/C=C2\CCCN([C@@H](C)c3ccc(F)cc3)C2=O)ccc1-n1cnc(C)c1,11.5 µM (active),12.9 µM (active),–,–

SMILES,Potency [1],Potency [2],"activity change, negative = viability loss [1]","activity change, negative = cell killing [2]"
C=C1C(=O)O[C@@H]2C3=C(C)CCC[C@]3(C)CC[C@@]12O,2.3 µM (active),1.29 µM (active),–,–
Fc1ccc(CN2CCC(Nc3ccc(C(F)(F)F)nn3)CC2)cc1F,inactive,inactive,–,–
CC#CCn1c(N2CCCC(N)C2)nc2c1c(=O)n(Cc1nc(C)c3ccccc3n1)c(=O)n2C (stereo not given),inactive,inactive,–,–
COc1ccccc1C(=O)Nc1cccc(NC(=O)c2cccc(C)c2)c1,inactive,inactive,–,–
O=C(Nc1cccc(C(F)(F)F)c1)Nc1ccc(Br)cc1-c1nn[nH]n1,inactive,inactive,–,–
Nc1ncnc2c1nc(Cl)n2C1OC2COP(=O)(O)OC2C1O (stereo not given),2.05 µM (active),2.9 µM (active),–,–
Cc1nc2c(C(F)(F)F)cccc2nc1-c1ccc(-c2cccc(S(C)(=O)=O)c2)cc1,inactive,inactive,–,–
COc1cc(CCC2=NN=C(NC(=O)c3ccc(N4C[C@@H](C)N[C@@H](C)C4)cc3)C2)cc(OC)c1,5.78 µM (active),5.78 µM (active),–,–
Cc1sc2c(c1C)C(c1ccc(Cl)cc1)=N[C@H](CC(=O)NCCCCNC(=O)COc1cccc3c1C(=O)N([C@H]1CCC(=O)NC1=O)C3=O)c1nnc(C)n1-2,0.23 µM (active),0.129 µM (active),–,–
CCC(C)C1NC(=O)C(Cc2ccccc2)NC(=O)C(CCCCCC(=O)C(O)CO)NC(=O)C2CCCCN2C1=O (stereo not given),6.08 µM (active),2.16 µM (active),–,–
Nc1nc(Nc2ccc3c(c2)CCC(N2CCCC2)CC3)nn1-c1cc2c(nn1)-c1ccccc1CCC2 (stereo not given),1.63 µM (active),1.45 µM (active),–,–
C/C(=C\CCC(C)C1=CCC2(C)OC3=C(CC12)C(=O)C(O)CC3)CO (stereo not given),inactive,inactive,–,–
CC(=O)NC[C@H]1CN(c2ccc(N3CCSCC3)c(F)c2)C(=O)O1,inactive,inactive,–,–
C=C1C(=O)O[C@H]2C1CCC(C)=C1C(=O)C=C(C)[C@@]12O (stereo not given in full),20.5 µM (active),12.9 µM (active),–,–
Cn1cc(-c2cnn3c(N)c(Br)c([C@@H]4CCCNC4)nc23)cn1,1.15 µM (active) and 3.72 µM (active),1.15 µM (active) and 4.17 µM (active),–,–
C=C1C(=O)O[C@@H]2[C@H]3C(C)=CC(=O)C3=C(C)CC[C@@H]12,2.9 µM (active),2.05 µM (active),–,–
CCc1cc(C(N)=O)ccc1-n1nc(C(C)C)c2c(-n3cnc(-c4cnn(C)c4)c3)ccnc21,1.18 µM (active),1.05 µM (active),–,–
Cc1sc2c(c1C)C(c1ccc(Cl)cc1)=N[C@@H](CC(=O)Nc1ccc(OCCOCCOCCOCCNc3cccc4c3C(=O)N(C3CCC(=O)NC3=O)C4=O)cc1)c1nnc(C)n1-2 (stereo not given in full),4 nM (active) and 10.5 nM (active),3.2 nM (active) and 14.8 nM (active),–,–
CN(C)CCn1cc(-c2ccc(F)cc2)c(-n2cccc2)n1,inactive,inactive,–,–
C=C1C(=O)O[C@@H]2/C=C(\C)CC/C=C(/C=O)[C@H](OC)[C@@H](OC(=O)C(C)C)[C@@H]12,8.01 µM (active),3.19 µM (active),–,–

SMILES,Potency [1],Potency [2],"activity change, negative = viability loss [1]","activity change, negative = cell killing [2]"
COc1ccc2[nH]c(=O)c3c(c2c1)OC(C)(C)C=C3,14.5 µM (active),14.5 µM (active),–,–
CC(C)Oc1ccc(-c2cnc3c(-c4ccnc5ccccc45)cnn3c2)cc1,inactive,inactive,–,–
CCC(C)C(=O)O[C@H]1[C@@H](OC(=O)c2ccoc2)C[C@](C)(O)[C@]23OC(C)(C)[C@H](C[C@H](OC(=O)c4ccoc4)[C@]12COC(C)=O)[C@H]3OC(C)=O (stereo not given in full),inactive,inactive,–,–
CN(C)CC1CCn2c(c(C3=C(c4cn(C)c5ccccc45)C(=O)NC3=O)c3ccccc32)C1 (stereo not given),7.28 µM (active),5.15 µM (active),–,–
Cn1sc(=O)n(Cc2ccccc2)c1=O,7.28 µM (active) and 18.4 µM (active),2.58 µM (active) and 11.6 µM (active),–,–
CCN1CCN(Cc2ccc(NC(=O)c3ccc(C)c(Oc4ncnc5[nH]c(C)cc45)c3)cc2C(F)(F)F)CC1,2.05 µM (active),2.3 µM (active),–,–
OC1C=C2C3CN(Cc4cc5c(cc43)OCO5)C2CC1O (stereo not given),6.49 µM (active),7.28 µM (active),–,–
C=C(C)C(=O)O[C@H]1[C@H]2C(=C)C(=O)O[C@@H]2C[C@@H](C)[C@@H]2O[C@@H]2C(=O)[C@](C)(O)[C@@H]1OC(=O)C(=C)C,1.78 µM (active),1.26 µM (active),–,–
CC(=O)O[C@@H]1[C@@H](OC(C)=O)[C@H](C)O[C@@H](O[C@H]2[C@@H]3C=CO[C@@H](O[C@@H]4O[C@H](CO)[C@@H](O)[C@H](O)[C@H]4O)[C@@H]3[C@@]3(CO)O[C@@H]23)[C@@H]1OC(=O)/C=C/c1ccccc1,6.82 µM (active),4.83 µM (active),–,–
C/C(=C\CO[C@@H]1O[C@H](CO[C@H]2OC[C@](O)(CO)[C@H]2O)[C@@H](O)[C@H](O)[C@H]1O)C(C)(C)O,inactive,inactive,–,–
COc1ccc(C(=O)O[C@H]2C=COC=C3C=C4C(=O)N(C)C(=S)C(=O)N4[C@@H]32)cc1Oc1cc(C=O)ccc1O,6.32 µM (active),2.82 µM (active),–,–
C=C1C(=O)O[C@@H]2[C@H]1CC[C@H](C)[C@]1(CCC(=O)O1)C2(C)O (stereo not given in full),20.5 µM (active),14.5 µM (active),–,–
CO[C@@H]1CC(OC2CCC3(C)C(CCC45CCC(C6=CC(=O)OC6)C(C)(CCC43)C5=O)C2)O[C@H](C)[C@@H]1O[C@@H]1O[C@H](CO[C@@H]2O[C@H](CO)[C@@H](O)[C@H](O)[C@H]2O)[C@@H](O)[C@H](O)[C@H]1O (stereo not given in full),1.73 µM (active),3.46 µM (active),–,–
CCC(CC)Nc1nc(C)c(-c2ccc(OC(F)(F)F)cc2OC)nc1OC,inactive,inactive,–,–
C/C=C(/C)C(=O)O[C@H]1C=C(CO)C(=O)[C@H](OC(=O)/C(C)=C/CO)[C@H]1C(C)C,1.79 µM (active),1.79 µM (active),–,–
C=C1C(=O)O[C@@H]2C(OC(=O)/C(C)=C\C)/C(C)=C\C(=O)/C=C(\C)C[C@H](O)[C@@H]12 (stereo not given in full),2.26 µM (active),1.6 µM (active),–,–
O=S(=O)(NCc1ccccn1)c1ccc(Br)c2ccccc12,inactive,inactive,–,–
C=C[C@@]1(C)CCC2C(=CCC3[C@]2(C)CCC[C@@]3(C)C(=O)O)C1 (stereo not given in full),inactive,inactive,–,–
Cc1cc2ncc(C(=O)NCC(C)(C)NCC(=O)N3CCC[C@H]3C#N)cn2n1,inactive,inactive,–,–
C=CCNC1=C2C[C@@H](C)C[C@H](OC)[C@H](O)[C@@H](C)/C=C(\C)[C@H](OC(N)=O)[C@@H](OC)/C=C\C=C(/C)C(=O)NC(=CC1=O)C2=O,3.32 µM (active),2.63 µM (active),–,–
